{
  "source": "the supplement of paper PMC4022240",
  "experiment_in_all_cases": "peptide microarray binding signal (635 nm), min-max normalized on array (fraction of array maximum); higher = stronger binding",
  "conditions_in_all_cases": "peptide region: H3 1-13",
  "key": {"[1]": {"biological_target": "T1, HaloTag-ATRX ADD domain (163-292)", "T1 chain": "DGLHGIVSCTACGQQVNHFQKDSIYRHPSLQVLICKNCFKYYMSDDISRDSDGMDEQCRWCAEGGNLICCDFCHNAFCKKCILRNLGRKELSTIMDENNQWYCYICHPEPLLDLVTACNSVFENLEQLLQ", "description": "(§1)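 Histone 13-mer peptides were synthesized as cellulose conjugates with a C-terminal 20-atom PEG linker and printed in triplicate on nitrocellulose. The sequence given is the unmodified backbone; PTMs (Kme1/2/3, Kac, Sph/Tph, Rme/Rme2a/Rme2s, Rcit) are listed in the label and the 'peptide modifications' condition. Slides were probed at 4 °C for 1 h with biotin-labelled (HQ)5-HaloTag reader fusions (ATRX-ADD, ING2-PHD) then streptavidin-Alexa647, or with rabbit histone antibodies then anti-rabbit Alexa647. The mean 635 nm signal of the triplicate spots was scaled 0-1 between the lowest and highest values on each array.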"}, "[2]": {"biological_target": "HaloTag-ING2 PHD (mouse Ing2 200-280)", "description": "as §1"}, "[3]": {"biological_target": "anti-H3K4me3 antibody ab8580", "description": "as §1"}, "[4]": {"biological_target": "anti-H3K9me3 antibody ab8898", "description": "as §1"}, "[5]": {"conditions": "peptide modifications: H3S10ph, binder concentration: 1:2,000 dilution"}, "[6]": {"conditions": "peptide modifications: H3S10ph, binder concentration: 1:10,000 dilution"}, "[7]": {"conditions": "peptide modifications: H3R8me2s H3K9me2, binder concentration: 1:2,000 dilution"}, "[8]": {"conditions": "peptide modifications: H3R8me2s H3K9me2, binder concentration: 1:10,000 dilution"}, "[9]": {"conditions": "peptide modifications: H3R8me2a H3K9ac, binder concentration: 1:2,000 dilution"}, "[10]": {"conditions": "peptide modifications: H3R8me2a H3K9ac, binder concentration: 1:10,000 dilution"}, "[11]": {"conditions": "peptide modifications: H3R8cit H3K9me3, binder concentration: 1:2,000 dilution"}, "[12]": {"conditions": "peptide modifications: H3R8cit H3K9me3, binder concentration: 1:10,000 dilution"}, "[13]": {"conditions": "peptide modifications: H3R8me2s H3K9ac, binder concentration: 1:2,000 dilution"}},
  "note": "± gives the standard deviation.",
  "data": [
    {"binder": "ARTKQTARKSTGG", "note": "[H3 1-13 A R T K Q T A R K Sph T G G]", "values": [
      {"measurement": "peptide microarray binding signal", "setting": "[1]; peptide modifications: H3S10ph, binder concentration: 50 nM", "result": "0.00508 ± 8.1e-05"},
      {"measurement": "peptide microarray binding signal", "setting": "[1]; peptide modifications: H3S10ph, binder concentration: 500 nM", "result": "0.013 ± 0.00036"},
      {"measurement": "peptide microarray binding signal", "setting": "[2]; peptide modifications: H3S10ph, binder concentration: 10 nM", "result": "0.00233 ± 2.7e-05"},
      {"measurement": "peptide microarray binding signal", "setting": "[2]; peptide modifications: H3S10ph, binder concentration: 100 nM", "result": "0.0243 ± 0.00098"},
      {"measurement": "peptide microarray binding signal", "setting": "[3]; [5]", "result": "0.000321 ± 3.3e-06"},
      {"measurement": "peptide microarray binding signal", "setting": "[3]; [6]", "result": "0.000514 ± 5.5e-06"},
      {"measurement": "peptide microarray binding signal", "setting": "[4]; [5]", "result": "0.000362 ± 1.3e-05"},
      {"measurement": "peptide microarray binding signal", "setting": "[4]; [6]", "result": 0.000288}
    ]},
    {"binder": "ARTKQTARKSTGG", "note": "[H3 1-13 A R T K Q T A Rme2s Kme2 S T G G]", "values": [
      {"measurement": "peptide microarray binding signal", "setting": "[1]; peptide modifications: H3R8me2s H3K9me2, binder concentration: 50 nM", "result": "0.0108 ± 0.00034"},
      {"measurement": "peptide microarray binding signal", "setting": "[1]; peptide modifications: H3R8me2s H3K9me2, binder concentration: 500 nM", "result": "0.0202 ± 0.00096"},
      {"measurement": "peptide microarray binding signal", "setting": "[2]; peptide modifications: H3R8me2s H3K9me2, binder concentration: 10 nM", "result": "0.0292 ± 0.0027"},
      {"measurement": "peptide microarray binding signal", "setting": "[2]; peptide modifications: H3R8me2s H3K9me2, binder concentration: 100 nM", "result": "0.049 ± 0.0084"},
      {"measurement": "peptide microarray binding signal", "setting": "[3]; [7]", "result": "0.00447 ± 0.00012"},
      {"measurement": "peptide microarray binding signal", "setting": "[3]; [8]", "result": "0.00451 ± 0.00027"},
      {"measurement": "peptide microarray binding signal", "setting": "[4]; [7]", "result": "0.00805 ± 0.0035"},
      {"measurement": "peptide microarray binding signal", "setting": "[4]; [8]", "result": "0.0049 ± 0.00019"}
    ]},
    {"binder": "ARTKQTARKSTGG", "note": "[H3 1-13 A R T K Q T A Rme2a Kac S T G G]", "values": [
      {"measurement": "peptide microarray binding signal", "setting": "[1]; peptide modifications: H3R8me2a H3K9ac, binder concentration: 50 nM", "result": "0.0172 ± 0.00041"},
      {"measurement": "peptide microarray binding signal", "setting": "[1]; peptide modifications: H3R8me2a H3K9ac, binder concentration: 500 nM", "result": "0.0506 ± 0.0025"},
      {"measurement": "peptide microarray binding signal", "setting": "[2]; peptide modifications: H3R8me2a H3K9ac, binder concentration: 10 nM", "result": "0.0458 ± 0.0028"},
      {"measurement": "peptide microarray binding signal", "setting": "[2]; peptide modifications: H3R8me2a H3K9ac, binder concentration: 100 nM", "result": "0.0544 ± 0.012"},
      {"measurement": "peptide microarray binding signal", "setting": "[3]; [9]", "result": "0.00338 ± 0.00042"},
      {"measurement": "peptide microarray binding signal", "setting": "[3]; [10]", "result": "0.00285 ± 0.00048"},
      {"measurement": "peptide microarray binding signal", "setting": "[4]; [9]", "result": "0.00364 ± 0.00047"},
      {"measurement": "peptide microarray binding signal", "setting": "[4]; [10]", "result": "0.00179 ± 4.5e-05"}
    ]},
    {"binder": "ARTKQTARKSTGG", "note": "[H3 1-13 A R T K Q T A Rcit Kme3 S T G G]", "values": [
      {"measurement": "peptide microarray binding signal", "setting": "[1]; peptide modifications: H3R8cit H3K9me3, binder concentration: 50 nM", "result": "0.325 ± 0.047"},
      {"measurement": "peptide microarray binding signal", "setting": "[1]; peptide modifications: H3R8cit H3K9me3, binder concentration: 500 nM", "result": "0.387 ± 0.024"},
      {"measurement": "peptide microarray binding signal", "setting": "[2]; peptide modifications: H3R8cit H3K9me3, binder concentration: 10 nM", "result": "0.0423 ± 0.0029"},
      {"measurement": "peptide microarray binding signal", "setting": "[2]; peptide modifications: H3R8cit H3K9me3, binder concentration: 100 nM", "result": "0.055 ± 0.0029"},
      {"measurement": "peptide microarray binding signal", "setting": "[3]; [11]", "result": "0.0234 ± 0.008"},
      {"measurement": "peptide microarray binding signal", "setting": "[3]; [12]", "result": "0.0152 ± 0.0012"},
      {"measurement": "peptide microarray binding signal", "setting": "[4]; [11]", "result": "0.331 ± 0.019"},
      {"measurement": "peptide microarray binding signal", "setting": "[4]; [12]", "result": "0.296 ± 0.055"}
    ]},
    {"binder": "ARTKQTARKSTGG", "note": "[H3 1-13 A R T K Q T A Rme2s Kac S T G G]", "values": [
      {"measurement": "peptide microarray binding signal", "setting": "[1]; peptide modifications: H3R8me2s H3K9ac, binder concentration: 500 nM", "result": "0.0059 ± 0.0002"},
      {"measurement": "peptide microarray binding signal", "setting": "[2]; peptide modifications: H3R8me2s H3K9ac, binder concentration: 100 nM", "result": "0.00574 ± 0.00031"},
      {"measurement": "peptide microarray binding signal", "setting": "[3]; [13]", "result": "0.00142 ± 6.5e-05"},
      {"measurement": "peptide microarray binding signal", "setting": "[4]; [13]", "result": "0.00243 ± 0.00046"}
    ]}
  ]
}
